From the supplement of paper PMC6555819 come the findings set out here.

In the experiment the test system is VDR:RXRa (NR concentration 270 nM, RXRa partner concentration 90 nM). Kind of experiment: PBM binding z-score (relative to random genomic background probes); higher = stronger binding; sequences stand for … in GC…GCGATTGACAGCGTAGAATGAAGG
On the procedure: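 Protein-binding microarray (Agilent 4x180K custom design, double-stranded 60-nt probes: 5' GC cap, 34-nt variable region, 24-nt constant primer region; full probe sequence given). Purified or IVT nuclear receptor:RXRα heterodimers (3:1 NR:RXRα, mostly 270:90 nM) or homodimers were incubated for 1 h in PBS with 2% milk and no ligand, then detected with Alexa488 antibodies. Fluorescence from o1-orientation probes (~5 replicates averaged) was converted to z-scores against 500 random hg19 background probes. Variable regions are seed direct-repeat (DR0–DR5) sites, all their single-nucleotide variants and half-site ablations.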
Sequence CCTACTGGGCCATTCAGAAGTCATTGATCATATG showed a PBM binding z-score of -0.356.
For the sequence CCGACTGGGGCAAATGTTACCATACTCAGTACGA, the PBM binding z-score was -0.22.
The result for GGAATGAGGGCATTCGAGTTGATAGCATGGCGAT reads 3.45; that for TAGCCTAGGTCATTAAGGGGCCAGTATAGAAAGC, 2.52.
The value for CAAACTAGGTCACAGATGTCAAAGTCCGTGCGTA was 4.5; that for CAAACCAGGTCACCGGAAGGTCAAAGTCCGCATG was 6.39; that for TCGGGTAGGTTAGGGGCATTCAGAATGGCGTCGA was 1.57.
In the case of TCTATTAGTTGATTAGGGCAACCGGAACAGCGGA, the PBM binding z-score is 0.629.
The value for ACAGACAGGTGAGTGAAGGTAAATCAGCTGGACG was -0.406; that for ATCGAAAGGTCGACGAGGTGAGCATACACCGTTT was 5.07; that for ATCTCTAGGTAAAGATAGTTCAGTTAATGCAAAT was 1.21.
The result for CCTAGCAGGCCAGGGTCAATCAAGCATTTCGCTT reads 2.86; that for ATCTCAAGGTAACAAGTTCAGTGAAAGAGAGGAC, 2.8.
ACAATGAGGTTACCAAAGATCAGGGAAACGCTTG gave a PBM binding z-score of 1.68.
As to CCTTACGGGTCACGAGGTTCTAGCACGACGAGCG, the PBM binding z-score turned out to be 6.18.
In the case of CCTACTGGGCCATCAGGTAATTGATATCAACGTT, the PBM binding z-score was -0.176.
The value for TCTTGTAGATCAACAGGAGGTTAAGAAGGATCGA was 0.575; that for GCATATAGGTAATACAAGCTGAAAGTCCGATTGT was -0.105.
The value for TTACCAAGGTGCAGGTCGTTGATCCCTCTGTAGA was 0.558; that for CCTCGGAGGACAGAAGGTCGGAGCTGTCCGCTTT was -0.398.
The result for TTGCCTAGGTCATGGGCCAGTATACCACGCGAAC reads 2.21; that for ATCTCTAGGTAACCACGTTCAGTGAATGCCGAAC, 0.175.
ATATCTAGGTTAAGGGTCATTCAGGTTGGTTCGC registered a PBM binding z-score of 5.89.
The value for TCGAGTAGGTTAGTCGGGGCATTTAGCCAACATA was 2.2; that for GCGACTGGGGCAAAGCAGGTTACCCTAAGGTTGG was 0.0152.
The result for CGGACTAGGTCATTGACAGGACAGTGAATAGTAA reads 2; that for CCTAGCAGGCCAACCTGGGTCACTCAAGGCTTGA, 1.15.
The value for GCTAGTTGGTTAGTAAAAGGTCACACACCGGTCG was 3.93; that for ATATGTAGGTTAAGGGTCATTTAGGTTGGTTCGC was 5.38.
CGTCAAAGTTCAAGGTAACCTAACAGAAAGCAGC gave a PBM binding z-score of 3.96.
The value for AGTCAAAGTTCACAAGGTAACGTAAGATTCAGCT was 4.25; that for TCTAGTTGGTCAAGGGTCACACACTCGAAATGCG was 4.32; that for ATCTCTAGGTAAATTTCAGTGAAAGATCGATAGA was 0.297.
The sequence AGAATAAGGTTATACGTAGATCAGGGAAGAAAGT gave a PBM binding z-score of 1.04.
TCTACTAGGTCAACGATGGTCAGCTAATCTGCTA returned a PBM binding z-score of 2.27.
The value for CCTTACGGGTCACGCCAGGTTATAGCATCGGAGT was 5.36.
The result for CCTGCTGGGCCAAAAAGGTCATTGATGCCGATAA reads 4.84.
With CCTTACGGGTCAAGGTTAAAGCACGGGTGGTACG, the PBM binding z-score is 3.5.
As to ATACCAAGCTGATCGTGAGGTCGTTGATACTAAC, the PBM binding z-score stood at 1.38.
The result for AGATTGAGGTTATACGTAGATCAGGGAAGAAAGT reads 1.23.
